# Measured values taken from PubChem BioAssay (NCATS).
# Inconclusive results are not listed. A number with no mark means an inactive call. Activity calls are given as the source filed them. Calls come from the whole dose curve; as a rule, active = well fitted inhibition curve with a large enough effect; inconclusive = small, poorly fitted or top-dose-only effect; inactive = flat fitted curve, though single readings scatter.
# Target: Calcium and integrin-binding protein 1 (Homo sapiens) (UniProt Q99828)
# Sequence (Q99828 whole entry, looked up): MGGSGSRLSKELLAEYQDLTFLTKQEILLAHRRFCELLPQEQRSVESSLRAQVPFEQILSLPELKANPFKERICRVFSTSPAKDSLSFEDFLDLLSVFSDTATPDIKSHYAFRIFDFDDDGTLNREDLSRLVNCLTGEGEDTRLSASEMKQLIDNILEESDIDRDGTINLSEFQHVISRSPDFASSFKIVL
# Assay: Primary qHTS for Identification of Calcium Integrin Binding Protein 1 (CIB1) Competitor (AID 1508620);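 note: GST tagged CIB1 binding a fluorescein labelled alphaIIb integrin peptide tracer; top concentration of the series differs between compounds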
# Conditions: CIB1-GST / FITC-alphaIIb peptide fluorescence polarization; series mostly up to 57.7 µM; activity change, negative = inhibition: at the top concentration
# Procedure, shortened: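 Fluorescence polarization competition: CIB1-GST (1 uM final) preincubated with compound 15 min at room temperature, then FITC-labeled alphaIIb peptide (100 nM final) added for another 15 min. Polarization read at Ex 480/Em 540.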
# % is set by controls: 0 for no effect and ±100 for the full control effect.
SMILES,"activity change, negative = inhibition",Potency
CC(=O)Oc1cc2c(s1)CCN([C@H](C(=O)C1CC1)c1ccccc1F)C2,-1% [at 114 µM],
CCOC(=O)N1CCC(NCCNC(=O)c2ccccc2C)CC1,3.6% [at 114 µM],
CC(/C=C/C1(O)C2(C)COC1(C)CC(=O)C2)O[C@@H]1O[C@H](CO)[C@@H](O)[C@H](O)[C@H]1O (stereo partly drawn),-3.35%,
C=CC1(C)C=C2C(=O)CC3C(C)(C)CCCC3(C(=O)O)C2(O)CC1 (stereo not drawn),-1.98%,
C=C(C)[C@@H](C)[C@H]1O[C@]23C[C@]4(CO2)C(CCC2[C@@]5(C)CC[C@H](O[C@@H]6OC[C@H](O)[C@H](O[C@@H]7O[C@H](CO)[C@@H](O)[C@H](O)[C@H]7O)[C@H]6O[C@@H]6O[C@@H](CO)[C@H](O)[C@H]6O)C(C)(C)C5CC[C@]24C)C3[C@@](C)(O)[C@@H]1OC(C)=O (stereo partly drawn),1.33% [at 30.2 µM],
NC(=O)c1ccc(OCC2NC(=O)C3CCCN3C2=O)cc1 (stereo not drawn),-4.46% [at 114 µM],
C=C1C(=O)OC2CC(C)=C(C(C)CCCO[C@@H]3O[C@H](CO)[C@@H](O)[C@H](O)[C@H]3O)C(O)C12 (stereo partly drawn),-0.596%,
C=C(C)C1CC2(CO)C(=CC1=O)CCC(O)C2C (stereo not drawn),-3.41% [at 114 µM],
COC1CC(=O)CCC(C)OC(=O)CC1O (stereo not drawn),-3% [at 114 µM],
CC(=O)O[C@@H]1C[C@]2(C)[C@@]3(CCC4[C@@]5(C)CC[C@H](O[C@@H]6O[C@H](C(=O)O)[C@@H](O)[C@H](O[C@@H]7O[C@H](CO)[C@H](O)[C@H](O)[C@H]7O[C@@H]7O[C@@H](C)[C@H](O)[C@@H](O)[C@H]7O[C@@H]7OC[C@](O)(CO)[C@H]7O)[C@H]6O[C@@H]6O[C@H](CO)[C@H](O)[C@H](O)[C@H]6O)C(C)(C)C5CC[C@]42C)O[C@@H](O)[C@]12C3CC(C)(C)[C@@H](OC(=O)/C=C/c1ccc(O)c(O)c1)[C@@H]2OC(=O)/C=C/c1ccccc1 (stereo partly drawn),2.91% [at 12.4 µM],
CCCCS(=O)(=O)Nc1ncnc(OCCOc2ncc(Br)cn2)c1-c1ccc(Br)cc1,-2.32% [at 114 µM],
O=C1NC(=Nc2ccccc2F)S/C1=C\c1ccc(C(=O)O)cc1,-15.9% [at 114 µM],
C[C@@H]1O[C@@H](O[C@H]2[C@H](OC(=O)C34CCC(C)(C)CC3C3=CCC5C6(C)CC(O)C(O[C@@H]7O[C@H](CO)[C@@H](O)[C@H](O)[C@H]7O)C(C)(C(=O)O)C6CCC5(C)C3(CO)CC4)O[C@H](C)[C@H](O)[C@@H]2O)[C@H](O)[C@H](O)[C@H]1O[C@@H]1OC[C@@H](O)[C@H](O)[C@H]1O (stereo partly drawn),4.81% [at 30.2 µM],
CC1(C)CCCC2(C)C1C(O)C=C(CO)C2(O)C(=O)O (stereo not drawn),3.29% [at 114 µM],
CCC(=O)O[C@]1(C(=O)CCl)[C@@H](C)C[C@H]2[C@@H]3C[C@H](F)C4=CC(=O)C=C[C@]4(C)[C@@]3(F)[C@@H](O)C[C@@]21C,0.348% [at 114 µM],
CC1=CC(=O)C2C(C)(C)CC(O)CC2(C)C1CO (stereo not drawn),-2.27% [at 114 µM],
CC(C)=CC/C=C(/C)[C@H]1CC[C@]2(C)[C@@H]1[C@H](O)CC1[C@@]3(C)CC[C@H](O)C(C)(C)[C@@H]3[C@@H](O[C@@H]3O[C@H](CO)[C@@H](O)[C@H](O)[C@H]3O[C@@H]3O[C@@H](C)[C@H](O)[C@@H](O)[C@H]3O)C[C@]12C (stereo partly drawn),-9.48% [at 30.2 µM],
C=C[C@](C)(CC/C=C(\C)C(=O)O)O[C@@H]1OC[C@H](O)[C@H](O)[C@H]1O,-11.9%,
C[C@@H]1O[C@@H](O[C@H]2[C@H](OC(=O)C34CCC5(C)C(=CCC6C7(C)CC(O)C(O[C@@H]8O[C@H](C(=O)O)[C@@H](O)[C@H](O)[C@H]8O)C(C)(C(=O)O)C7CCC65C)C3CC(C)(C)CC4O)O[C@H](C)[C@@H](O)[C@@H]2O)[C@H](O)[C@@H](O[C@@H]2OC[C@](O)(CO)[C@H]2O[C@@H]2O[C@H](CO)[C@@H](O)[C@H](O)[C@H]2O)[C@H]1O (stereo partly drawn),-1.08% [at 12.4 µM],
CO[C@@H]1COCC[C@@H]1N[C@@H]1CC[C@@](C(=O)N2CCc3ncc(C(F)(F)F)cc3C2)(C(C)C)C1,,inactive
C=C1C[C@]23C[C@H]1CC[C@H]2[C@]1(C)CCC[C@@]2(CO)C(=O)O[C@H]([C@H]21)[C@@H]3O,-6.99%,
COCC(=O)N1CCc2cc(-c3csc(NC(=O)c4cc(OC)cc(OC)c4)n3)ccc21,1.99% [at 114 µM],
COc1ccc(/C=C/C(=O)O[C@@H]2[C@@H](OC(C)=O)[C@@H](OC(C)=O)[C@H](O[C@H]3[C@@H]4C=CO[C@@H](O[C@@H]5O[C@H](CO)[C@@H](O)[C@H](O)[C@H]5O)[C@@H]4[C@@]4(CO)O[C@@H]34)O[C@H]2C)cc1O,1.12% [at 30.2 µM],
